The values that follow are results of earlier work, collected in PubChem BioAssay AID977611.

In all, about 3,900 compounds went through this assay and about 3,900 (100%) were called active. No cut-off is given here; in the data, nearly all actives have Kd up to about 4200 µM. So high a share suggests a set chosen from earlier hits. The list shows a part of the results.

As usually defined, the Kd is a measure of binding affinity in units of concentration.

The nature of the data set: PubChem AID 977611. Particulars: PDB protein-ligand complexes, literature Kd.

Regarding `CN(C)c1ccc(C(c2ccc(O)cc2)c2ccc(N(C)C)cc2)cc1`, the Kd (protein: Immunoglobulin lambda variable domain L5(L89S), PDB entry 4k3h) was 0.14 µM (active).
Turning to `CN(C)c1ccc(C(c2ccc(N(C)C)cc2)c2ccc(N(C)C)cc2)cc1`, the Kd (protein: Putative regulatory protein, PDB entry 3vw1) is 21.2 µM (active).
For the compound `Nc1ccc2[nH]c(=O)c3ccccc3c2c1`, where the note is “protein: Putative ADP-ribosyltransferase Certhrax, PDB entry 4fk7”, the Kd was 5.8 µM (active).
In the case of `Nc1ncnc2c1ncn2[C@@H]1O[C@H](CO[P+](O)(O)OS(O)(O)O)[C@@H](O)[C@H]1O`, the Kd (protein: Adenylyl-sulfate kinase 1, chloroplastic, PDB entry 4fxp) was 80.4 µM (active).
Take `Nc1ncnc2c1ncn2[C@@H]1O[C@H](CO[P+](O)(O)O[P+](O)(O)N[P+](O)(O)O)[C@@H](O)[C@H]1O`: the Kd reads like this: (protein: INOSITOL-PENTAKISPHOSPHATE 2-KINASE, PDB entry 4axd) 37 µM (active); (protein: N-acetylhexosamine 1-phosphate kinase NahK, PDB entry 4ock) 8.3 µM (active); (protein: N-acetylhexosamine 1-phosphate kinase NahK, PDB entry 4ocv) 8.3 µM (active); (protein: Osmolarity sensor protein EnvZ, Histidine kinase, PDB entry 4kp4) 6.8 µM (active).
As to `Nc1ncnc2c1ncn2[C@@H]1O[C@H](CO)[C@@H](O[P+](O)(O)OC[C@H]2O[C@@H](n3ccc(=O)[nH]c3=O)[C@H](O)[C@@H]2O)[C@H]1O`, the Kd (protein: Poly(A) RNA polymerase protein cid1, PDB entry 4nku) is 21.3 µM (active).
On to `Nc1ncnc2c1ncn2[C@@H]1O[C@H](CO[P+](O)(O)O)[C@@H](O)[C@H]1O[C@H]1O[C@H](CO[P+](O)(O)O)[C@@H](O)[C@H]1O`, for which the dissociation constant (Kd) (protein: E3 ubiquitin-protein ligase RNF146 RNF146(RING-WWE), PDB entry 4qpl) is 0.039 µM (active).
As for `Nc1ncnc2c1ncn2[C@@H]1O[C@H](CO[P+](O)(O)O[P+](O)(O)O[P+](O)(O)O)[C@@H](O)[C@H]1O`, the Kd is 2030 µM (active) (protein: ADENYLATE CYCLASE TYPE 10, PDB entry 4usw); 1.38 µM (active) (protein: Chaperone protein DnaK (N432M,Q433G,S434G mutation), PDB entry 4jn4); 1.38 µM (active) (protein: Hsp70 CHAPERONE DnaK (N432M,Q433G,S434G mutation), PDB entry 4jne); 4 µM (active) (protein: Nitrogen regulatory protein P-II hmGlnK2, PDB entry 4ozn); 0.125 µM (active) (protein: Protein hfq, PDB entry 3qo3); 170 µM (active) (protein: Walker B/D-loop D645N, D651A double mutant rat TAP1-NBD, PDB entry 4k8o).
`NC(=O)C1=CN([C@H]2O[C@H](CO[P+](O)(O)O[P+](O)(O)OC[C@H]3O[C@@H](n4cnc5c(N)ncnc54)[C@H](O)[C@@H]3O)[C@@H](O)[C@H]2O)C=CC1`: the Kd (protein: Redox-sensing transcriptional repressor rex, PDB entry 3wgg) is 39.9 µM (active).
Consider `Nc1ncnc2c1ncn2[C@@H]1O[C@H](CO[P+](O)(O)O[P+](O)(O)O[P+](O)(O)O[P+](O)(O)O[P+](O)(O)OC[C@H]2O[C@@H](n3cnc4c(N)ncnc43)[C@H](O)[C@@H]2O)[C@@H](O)[C@H]1O`, for which the Kd (protein: Adenylate kinase, PDB entry 4w5j) was 0.057 µM (active).
Take `Nc1ncnc2c1ncn2[C@@H]1O[C@H](CO[P+](O)(O)O[P+](O)(O)OC[C@H]2O[C@H](O)[C@H](O)[C@@H]2O)[C@@H](O)[C@H]1O`: the Kd reads like this: (protein: Poly [ADP-ribose] polymerase 14 MACRO DOMAIN 1, PDB entry 3q6z) 192 µM (active); (protein: Poly [ADP-ribose] polymerase 14 MACRO DOMAIN 1 and 2, PDB entry 3vfq) 6.4 µM (active); (protein: Poly [ADP-ribose] polymerase 14 MACRO DOMAIN 2, PDB entry 3q71) 6 µM (active); (protein: Poly [ADP-ribose] polymerase 14 MACRO DOMAIN 3, PDB entry 4abk) 1.9 µM (active).
With H-PHGGSWGQP-OH, for the setting “protein: POM2 Fab, PDB entry 4j8r”, the Kd was 0.02 µM (active).
Consider `CC(=O)N1CCC[C@H]1C(=O)N[C@@H](Cc1c[nH]c2ccccc12)C(=O)N[C@@H](C)C(=O)N[C@H](C(=O)N[C@@H](CS)C(=O)N[C@@H](CC(=O)O)C(=O)N[C@@H](CO)C(N)=O)[C@@H](C)O`, for which the Kd (protein: Thiol:disulfide interchange protein DsbAC30S, PDB entry 4od7) is 8.3 µM (active).
For H-PDVSSSTA-OH, for the setting “protein: Speckle-type POZ protein, SPOPMATH, PDB entry 3ivq”, the Kd is 76.1 µM (active).
